The list is a sample of the results.
aSyn 5UTR act = Activators via SNCA 5'UTR binding, MLPCN | 7.1% of 300,000 active | alpha-synuclein 5'UTR reporter, activators screen | AID 1814, 2009 | activity score, % (tested at 7.5 µM), hits read low; in the data active = activity score below about -60%
An asterisk follows results filed as active.

SMILES	aSyn 5UTR act
CCOC(=O)c1ccc2c(c1)nc(-c1ccccn1)n2CC	-133.8*
CCOC(=O)c1c(C)[nH]c(C(=O)Nc2ccc(NC(C)=O)cc2)c1C	89.5
O=C(/C=C/Nc1ccc(F)cc1)c1cccs1	-114.5*
COc1nc(-c2ccccc2)cc(-c2ccc3c(c2)OCO3)c1C#N	64.4
Cn1c(N)c(-c2nc3cccnc3n2C)sc1=S	-95.2*
O=C(COC(=O)c1ccccc1Cl)Nc1nccs1	-91.5*
CCCOc1ccc2cc(-c3ccccn3)c(=O)oc2c1	77.2
Cc1nnc(SCC(=O)Nc2sc3c(c2C#N)CCCCC3)n1N	-74.1*
C/C(=N\Nc1cccc([N+](=O)[O-])c1)c1ccccc1O	-165.9*
Cc1ccc2nc(NC(=O)c3ccco3)sc2c1	85.2
CCCc1ccc(OCc2nc(-c3ccc(NC(=O)c4ccco4)cc3)no2)cc1	-119.2*
COc1ccc(NC(=O)c2c(Cl)nc3ccccn23)cc1	-142.4*
COc1cccc(/C=C2\CCc3ccccc3C2=O)c1	-97.3*
O=[N+]([O-])c1ccc(NC(=S)N/C(=N/CS(=O)(=O)c2ccccc2)c2ccccc2)cc1	-92.1*
Cc1occc1C(=O)N=Nc1c(O)[nH]c2ccc(Br)cc12	-237.1*
CC(=O)Nc1nc(-c2ccc3c(c2)OCO3)cs1	-129.9*
Clc1ccccc1-c1nc(-c2ccncc2)no1	-112.0*
COc1cccc(CNc2cnc3ccccc3c2)c1O	-218.5*
CC(=O)c1sc(NC(=O)c2ccccc2C)nc1C	-87.7*
Cc1ccc(/C=C2\CCC(C3CCCC3)C2=O)cc1 (stereo not drawn)	-105.1*
Cc1ccc(NC(=O)N2CCCCCC2)cc1	-74.2*
COc1cc(OC)nc(NC(=S)NC(=O)c2ccccc2)n1	-69.1*
Cc1ccc(Nc2nc(-c3c(C)nc4ncccn34)cs2)cc1	84.0
O=C(Nc1ccccc1O)c1ccc(NS(=O)(=O)c2cccc3cccnc23)cc1	-604.6*
Cc1cc(O)c(C)c(O)c1/C=N/NC(=O)c1cccnc1	68.5
SMILES	aSyn 5UTR act
Cc1ccc(-c2cnc(N)n2C)cc1C	-71.2*
Cc1ccc(C(=O)Nc2nc(C)c(C(=O)N(C)C)s2)o1	-76.8*
Cn1c(=NC(=O)c2ccccc2[N+](=O)[O-])sc2cccc(F)c21	-110.2*
C/C(=N/NC(=O)c1cccs1)c1ccco1	-99.8*
CCC(=O)Nc1nc2ccccc2n1Cc1ccccc1Cl	72.3
O=C(COc1ccc(Cl)cc1Cl)NCc1ccco1	-64.1*
COc1ccc(-n2cnc3sc4c(c3c2=O)CCCC4)cc1	-88.0*
O=c1cc(-c2ccccc2)[nH]c2ccccc12	67.9
O=C(Nc1ccccc1Cl)c1cccs1	-70.9*
CCOC(=O)/C(C#N)=C(C)/C=C1\Sc2ccccc2N1CC	-105.5*
COc1cccc(NC(=O)c2ccc(NC(=O)C(C)C)cc2)c1	-114.6*
O=C(O)c1ccccc1N/N=C/c1cc(Br)cc(Br)c1O	-110.9*
CCCCOC(=O)c1ccc(NC(=O)C2CCCO2)cc1 (stereo not drawn)	-75.0*
COc1ccc(NC(=O)Nc2ccc(F)cc2F)cc1	-138.8*
O=c1c2ccccc2oc2cc(C#Cc3ccccn3)ccc12	-66.7*
Cc1cc(C)cc(NC(=O)c2cc(C)n(Cc3cccs3)c2C)c1	-116.5*
O=C1C(c2cc(=O)c3ccccc3[nH]2)=C(O)c2ccccc21	-118.0*
CCOc1ccc(C(=O)COC(=O)c2cc([N+](=O)[O-])ccc2N2CCOCC2)cc1	-115.5*
c1ccc(-c2csc(N3CCN(c4ccccn4)CC3)n2)cc1	-77.5*
O=[N+]([O-])c1ccc(-c2csc(N3CCCCCC3)n2)cc1	-77.6*
Cc1ccc(SCC(=O)N2CCc3ccccc32)cc1	-171.4*
CSCc1ccc(C(=O)NCCSc2ccc(Br)cc2)cc1	-96.2*
COc1ccccc1C(=O)COC(=O)c1ccccc1O	-104.3*
c1ccc(-c2onc(-c3ccco3)c2-c2ccc3[nH]ccc3c2)cc1	-65.1*
O=C(CC1SC(N2CCCC2)=NC1=O)Nc1ccc(C(=O)Nc2ncccc2O)cc1 (stereo not drawn)	-266.3*
SMILES	aSyn 5UTR act
COc1cc(/C=N/NC(=O)c2ccoc2C)cc(OC)c1OC	-80.7*
CN(C)/C=N/c1ncn(-c2ncc(C(F)(F)F)cc2Cl)n1	-84.8*
Cc1noc(NC(=O)c2ccc(Cl)cc2)c1Cl	-69.8*
C/C(=C\C(=O)c1ccc(Cl)cc1)Nc1ccc(Br)cc1	-131.0*
CC(C)c1nc2oc3ccccc3c(=O)c2c(=O)n1-c1ccccc1	-324.5*
O=C(/C=C/Nc1ccc(Br)cc1F)c1ccccc1	77.5
O=C(Cn1ncc(Cl)c(Cl)c1=O)N1CCN(Cc2ccccc2)CC1	-70.7*
CC(NC(=O)COC(=O)c1ccc2c(c1)S(=O)(=O)N=C1CCCCCN12)C12CC3CC(CC(C3)C1)C2 (stereo not drawn)	67.8
O=c1[nH]cnc(O)c1N=Nc1ccccc1	-70.5*
Cc1ccc(CNc2ccc(N3CCOCC3)cc2)cc1	-107.5*
Cc1ccc(Nc2ccc(NCc3ccccc3)nn2)cc1C	-87.4*
CC/C(=N\Nc1ccccc1[N+](=O)[O-])c1ccc(O)cc1	-90.0*
Cc1ccc(/C=N/Nc2nnc(Cl)c3ccccc23)cc1	-156.7*
Clc1ccc(-n2ncc3c(NCCCn4ccnc4)ncnc32)cc1	-111.3*
O=C(N/N=C/c1ccc([N+](=O)[O-])o1)c1cc(-c2cccc(Br)c2)nc2ccccc12	-82.6*

Screening data deposited in PubChem BioAssay by Broad Institute.
